Assay [1] in a line: qHTS profiling of the MIPE4 collection as inhibitors of Plasmodium falciparum (3D7) proliferation (AID 743344).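 Note: scaled between DMSO vehicle wells and 0.29 µM artemisinin as full inhibition.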 To be noted: P. falciparum 3D7 in erythrocytes, SYBR Green DNA fluorescence, 72 h; at 28.5 µM unless noted. The method in brief:
(§1)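 Parasite DNA was quantified by SYBR Green I fluorescence (ex 485, em 535 nm) after overnight lysis in saponin/Triton buffer at room temperature. Cultures at 0.3% parasitemia and 2.5% hematocrit were first exposed to compound for 72 h at 37 C; signals were normalised to artemisinin (0.29 uM) and vehicle wells.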

Assay [2] is described as follows: qHTS profiling of the MIPE4 collection as inhibitors of Plasmodium falciparum (DD2) proliferation (AID 743345). As to conditions: P. falciparum Dd2 in erythrocytes, SYBR Green DNA, 72 h; at 28.5 µM unless noted. The method in brief:
as §1

The nature of assay [3]: qHTS profiling of the MIPE4 collection as inhibitors of Plasmodium falciparum (DD2) proliferation (Rep 2) (AID 743346). As to conditions: P. falciparum Dd2 in erythrocytes, SYBR Green DNA, 72 h; at 28.5 µM unless noted. In short, it runs like this: as §1
A general note: qHTS replaces the single test concentration by a dilution series.

Assay [4] in a line: qHTS profiling of the MIPE4 collection as inhibitors of Plasmodium falciparum (HB3) proliferation (AID 743347).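 Note: plate controls were DMSO vehicle wells for no effect and artemisinin wells for full effect.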 As to conditions: P. falciparum HB3 in erythrocytes, SYBR Green DNA, 72 h; at 28.5 µM unless noted. In short, it runs like this: as §1
Assay [5] can be described thus: High-throughput drug toxicity screening in the BPDCN cell line Gen2.2 (AID 1224824).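 Note: cells exposed to compounds for 48 h before reading.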 To be noted: Gen2.2 BPDCN cells; at 45.8 µM (top of the series) unless noted. The method in brief: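 CellTiter-Glo luminescence read after 48 h compound exposure at 37 C defines viability; percent activity set with DMSO as 100% and bortezomib (9.2 uM final) as 0%. 500 exponentially growing cells per well, RPMI plus 10% FBS.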

Assay [6] is described as follows: High-throughput drug toxicity screening in the BPDCN cell line Cal-1 (AID 1224825). As to conditions: Cal-1 BPDCN cell viability, qHTS; at 45.8 µM (top of the series) unless noted. The method in brief: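 Viability of the BPDCN line Cal-1 is measured as ATP-based luminescence (CellTiter-Glo) following 48 h incubation with compounds. Percent activity uses DMSO-treated wells as 100% and 9.2 uM bortezomib as 0%.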

The nature of assay [7]: qHTS assay for measurement of the activity of small molecule inhibitors on Zika virus induced Caspase-3 activity in human iPSC derived neural progenitor cells (hNPCs) (AID 1224857; active = well fitted curve in the direction sought with a large enough effect; an effect the other way counts as inactive or inconclusive; note: % of control where 0% means no effect; nearly all actives have a fitted effect of over 65% in size). The method in brief:
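hNPCs seeded 350 cells/well, cultured 16–20 h; compounds added 1 h before ZIKV (2 FFU/cell), 37 C 6 h. Caspase-Glo 3/7 luminescence after 30 min RT; % inhibition from induction scaled to uninfected (0%) and infected (100%) wells.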

The nature of assay [8]: qHTS Screen of the MIPE 4.0 Collection Against Ewings Sarcoma (RDES) (AID 1259252; active = well fitted curve in the direction sought with a large enough effect; an effect the other way counts as inactive or inconclusive; note: nearly all actives have a fitted effect of over 35% in size; note: potency is the fitted concentration of half-maximal effect). The method in brief: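 Compound titrations go onto adherent log-phase cells 4 h after seeding, incubate 48 h at 37C, then CellTiter-Glo luminescence reports viability relative to DMSO and cell-free controls.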
Assay [9] is described as follows: qHTS profiling for inhibitors of Plasmodium falciparum (HB3) proliferation (AID 743324; active = well fitted curve in the direction sought with a large enough effect; an effect the other way counts as inactive or inconclusive;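 note: 100% = DMSO vehicle wells and 0% = artemisinin-treated control wells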). To be noted: Plasmodium falciparum HB3 blood-stage proliferation; at 28.7 µM (top of the series) unless noted. In short, it runs like this:
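SYBR Green fluorescence (485 ex/535 em) of lysed cultures, incubated overnight at room temperature in the dark, quantifies parasite DNA. Infected erythrocytes at 0.3% parasitemia and 2.5% hematocrit were exposed 72 h; values normalized to DMSO and 0.29 uM artemisinin controls.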

Inconclusive results are not listed. Calls of active or inactive are those of the source. Unless noted, the rule behind the calls is not given here.

In turn, `CC(C)=CCCC(C)=CCCC(C)=CCCC(C)=CCCC(C)=CCCC(C)=CCCC(C)=CCCC(C)=CCCC(C)=CCO` had a parasite growth, % of DMSO control in [1] of 95.7%. For the same molecule, in assay [2], the parasite growth remaining, % of DMSO control (lower = more inhibition) is 17.5%. The same molecule gave a parasite growth, % of control (lower = inhibition) in assay [3] of 99.4%. Moreover, the growth, % of control in assay [4] came to 100%. Besides, the cell viability, % of control (lower = more cytotoxic) in assay [5] was 132%. Moreover, in assay [6], the viability (% of control) is 121%. Besides, the Potency result in assay [7] and in assay [8] was “inactive” each time.
With `Cc1ccc2c(=O)c3cccc(CC(=O)O)c3oc2c1C`, the parasite growth remaining, % of DMSO control (lower = more inhibition) in assay [2] is 94%. In assay [3], this molecule yielded a parasite growth, % of control (lower = inhibition) of 76.8%. Also, in [4], the growth, % of control stood at 101%. Besides, the cell viability, % of control (lower = more cytotoxic) in assay [5] was determined as 78%. In addition, the viability (% of control) in assay [6] was 50.1%. Also, the Potency entry in [7] is “inactive”. For the same molecule, the Potency in assay [8] was 18.7 µM (active).
For the molecule `CC(C)(O)CC(=O)NCCn1ccc2ncnc(Nc3ccc(Oc4cccc(C(F)(F)F)c4)c(Cl)c3)c21`, the parasite growth, % of DMSO control in assay [1] amounted to 11.6%. The molecule further came in with a parasite growth remaining, % of DMSO control (lower = more inhibition) in [2] of 18.3%. The molecule further came in with a parasite growth, % of control (lower = inhibition) in assay [3] of 23%. This molecule had a growth, % of control in [4] of 9.01%. Further, the cell viability, % of control (lower = more cytotoxic) in assay [5] is 75.3%. In [6], the viability (% of control) is 61.4%. Also, the Potency result in assay [7] was “inactive”. Further, in assay [8], the Potency is 0.935 µM (active).
Molecule `COc1cc2c(cc1Cc1cccc(Cl)c1F)c(=O)c(C(=O)O)cn2[C@H](CO)C(C)C` yielded a parasite growth, % of DMSO control in [1] of 7.9%. Moreover, the parasite growth remaining, % of DMSO control (lower = more inhibition) in [2] worked out at 19%. In addition, the parasite growth, % of control (lower = inhibition) in assay [3] worked out at 16.6%. Moreover, the growth, % of control in assay [4] came to 3.89%. In addition, the cell viability, % of control (lower = more cytotoxic) in [5] is 19.1%. Further, the viability (% of control) in assay [6] was 11%. Also, the Potency entry in [7] is “inactive”. Moreover, in [8], the Potency was 26.4 µM (active).
As for `COc1ccc(-c2ccc3ncc4c(c3c2)n(-c2ccc(N3CCNCC3)c(C(F)(F)F)c2)c(=O)n4C)cn1`, the parasite growth, % of DMSO control in [1] was determined as 7.25%. In addition, in assay [2], the parasite growth remaining, % of DMSO control (lower = more inhibition) was 6.37%. For the same molecule, the parasite growth, % of control (lower = inhibition) in [3] was determined as 9.13%. In [4], this molecule gave a growth, % of control of 3.39%. Also, in assay [5], the cell viability, % of control (lower = more cytotoxic) is 0.968%. Moreover, in [6], the viability (% of control) stood at 0.939%. Further, in assay [7], the Potency entry was “inactive”.
Turning to `CCC(=O)N1CCN(c2ccc(-n3c(=O)ccc4cnc5ccc(-c6cnc7ccccc7c6)cc5c43)cc2C(F)(F)F)CC1`, the remaining proliferation (% of control), lower = more inhibition in assay [9] turned out to be 2.49%. In assay [1], this molecule returned a parasite growth, % of DMSO control of 5.26%. Also, the parasite growth remaining, % of DMSO control (lower = more inhibition) in assay [2] was found to be 8.22%. The parasite growth, % of control (lower = inhibition) in assay [3] is 8.45%. In addition, the growth, % of control in assay [4] came to 4.5%. The cell viability, % of control (lower = more cytotoxic) in assay [5] was determined as 6.39%. In assay [6], the viability (% of control) was determined as 20.2%. Moreover, the Potency result in assay [7] is “inactive”.
Turning to `COc1ccc2nc3cc(Cl)ccc3c(Nc3cc(CN4CCCC4)c(O)c(CN4CCCC4)c3)c2n1`, in assay [9], the remaining proliferation (% of control), lower = more inhibition is -0.744%. Besides, the parasite growth, % of DMSO control in assay [1] is 7.61%. Further, in assay [2], the parasite growth remaining, % of DMSO control (lower = more inhibition) came to 6.47%. Besides, in [3], the parasite growth, % of control (lower = inhibition) was determined as 7.91%. The growth, % of control in assay [4] came to 13.2%. For the same molecule, the cell viability, % of control (lower = more cytotoxic) in assay [5] was 21.4%. For the same molecule, the viability (% of control) in assay [6] is 8.39%. The Potency result in assay [7] was “inactive”.
`CN(C)c1ccc(-c2nc3ncc(Cl)c(N4CCN(CC(=O)Nc5nccs5)CC4)c3[nH]2)cc1` displayed a parasite growth, % of DMSO control in [1] of 6.94%. Moreover, the parasite growth remaining, % of DMSO control (lower = more inhibition) in [2] is 9.69%. Further, the parasite growth, % of control (lower = inhibition) in [3] was 8.18%. Besides, the growth, % of control in [4] was 2.92%. The cell viability, % of control (lower = more cytotoxic) in [5] turned out to be 3.51%. Further, the viability (% of control) in assay [6] is 8.53%. Moreover, the Potency entry in [7] was “inactive”. Moreover, the Potency in assay [8] was 20.9 µM (active).
The molecule `O=C(NCCCCN1CCOCC1)c1cc2ccccc2o1` displayed a parasite growth, % of DMSO control in [1] of 89%. The parasite growth remaining, % of DMSO control (lower = more inhibition) in assay [2] was 99.3%. The molecule further had a parasite growth, % of control (lower = inhibition) in assay [3] of 41.5%. For the same molecule, in [4], the growth, % of control worked out at 87.4%. For the same molecule, the cell viability, % of control (lower = more cytotoxic) in assay [5] worked out at 213%. For the same molecule, the viability (% of control) in assay [6] worked out at 109%. The Potency entry in [7] and in assay [8] was “inactive” throughout.
Molecule `Cc1ccc(C2=Nc3ccc(Cl)cc3OC2)cc1` returned a parasite growth remaining, % of DMSO control (lower = more inhibition) in [2] of 94.3%. The molecule also showed a parasite growth, % of control (lower = inhibition) in [3] of 26.5%. In assay [4], this molecule yielded a growth, % of control of 55.7%. Moreover, the cell viability, % of control (lower = more cytotoxic) in assay [5] is 73.9%. The viability (% of control) in assay [6] was found to be 85%. Further, in assay [7], the Potency entry was “inactive”.
Molecule `C[C@@H]1CCO[C@H]2Cn3cc(C(=O)NCc4ccc(F)cc4F)c(=O)c(O)c3C(=O)N12` displayed a parasite growth, % of DMSO control in assay [1] of 55%. The parasite growth, % of control (lower = inhibition) in assay [3] turned out to be 38.3%. Further, the growth, % of control in [4] was determined as 62.8%. Moreover, the cell viability, % of control (lower = more cytotoxic) in [5] was determined as 58.3%. For the same molecule, the viability (% of control) in assay [6] was 12.5%. For the same molecule, in assay [7], the Potency entry was “inactive”.
In [1], `CC[C@H](C)n1cc(C)c2c(C(=O)NCc3c(C)cc(C)[nH]c3=O)cc(-c3ccc(N4CCNCC4)nc3)cc21` yielded a parasite growth, % of DMSO control of 4.84%. Besides, the parasite growth remaining, % of DMSO control (lower = more inhibition) in [2] turned out to be 8.83%. In addition, the parasite growth, % of control (lower = inhibition) in assay [3] came to 8.77%. This molecule also yielded a growth, % of control in assay [4] of 6.2%. Further, the cell viability, % of control (lower = more cytotoxic) in assay [5] came out at 133%. Further, the viability (% of control) in [6] was 39.5%. Further, the Potency result in assay [7] was “inactive”.

Source of the values: PubChem BioAssay (NCATS).
